Reference: PubChem BioAssay AID489043 (National Center for Advancing Translational Sciences (NCATS), 2010)
Inconclusive results are not listed. Values without a mark were called inactive. Calls of active or inactive are those of the source. The call rests on the fitted dose curve; in most records, active means well fitted activation curve with a large enough effect; inconclusive means small, poorly fitted or top-dose-only effect; inactive means flat fitted curve, though single readings scatter.

Biological target: Relaxin receptor 2 (Homo sapiens) (UniProt Q8WXD0)
Assay: qHTS Assay for Agonists of the Relaxin Receptor RXFP1: RXFP2 Hit Validation; further: nearly all actives have a fitted effect of over 65% in size;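 on activation: 0% = buffer only basal cAMP and 100% = 29 nM porcine relaxin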
Conditions: HEK293 RXFP2 cAMP TR-FRET, 30 min; series mostly up to 115 µM; activation: at the top concentration
Summary of the method: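 Concentration-response EC50s (Hill equation) come from a cAMP TR-FRET assay in HEK293 RXFP2 cells, compound for 30 min at 37C with PDE4 inhibitor.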
Potency means the concentration at half of the fitted maximal effect.

Sequence of Relaxin receptor 2 (Homo sapiens) (Q8WXD0 whole entry, looked up): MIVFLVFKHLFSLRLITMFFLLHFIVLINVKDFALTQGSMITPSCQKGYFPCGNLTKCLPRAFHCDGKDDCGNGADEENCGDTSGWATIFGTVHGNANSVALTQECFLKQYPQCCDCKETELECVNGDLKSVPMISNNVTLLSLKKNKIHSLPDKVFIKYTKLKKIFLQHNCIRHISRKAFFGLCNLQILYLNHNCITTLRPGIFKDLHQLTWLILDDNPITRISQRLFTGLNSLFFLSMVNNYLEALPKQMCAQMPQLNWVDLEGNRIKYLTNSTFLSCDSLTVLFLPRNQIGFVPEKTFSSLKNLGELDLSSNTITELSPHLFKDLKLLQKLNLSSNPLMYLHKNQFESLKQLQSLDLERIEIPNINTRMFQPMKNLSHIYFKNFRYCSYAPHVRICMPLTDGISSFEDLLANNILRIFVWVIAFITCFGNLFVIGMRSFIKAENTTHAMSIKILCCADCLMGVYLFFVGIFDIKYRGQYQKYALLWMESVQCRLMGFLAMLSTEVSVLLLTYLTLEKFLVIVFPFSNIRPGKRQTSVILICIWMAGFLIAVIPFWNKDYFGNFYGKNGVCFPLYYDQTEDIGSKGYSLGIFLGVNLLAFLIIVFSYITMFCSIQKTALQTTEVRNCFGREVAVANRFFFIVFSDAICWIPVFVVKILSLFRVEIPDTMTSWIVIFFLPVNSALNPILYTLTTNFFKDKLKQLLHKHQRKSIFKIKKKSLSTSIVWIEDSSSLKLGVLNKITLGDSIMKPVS

Structure (SMILES)	activation	Potency
COc1ccc(OC)c(NC(=O)CSc2ccc3nnc(-c4cccnc4)n3n2)c1	26.5%	
CC1(C)Cc2nc3sc4c(SCC(=O)NC(c5ccccc5)c5ccccc5)ncnc4c3cc2CO1		6.15 µM (active)
CCOC(=O)c1sc(NC(=O)CCc2ccc(OC)cc2)nc1C		17.3 µM (active)
COc1ccc(CNC(=O)CN2C(=O)NC(C)(c3cccc(Br)c3)C2=O)cc1 (stereo not given)	0.421%	
Cc1cc(C)n2nc(C(=O)Nc3ccc4c(c3)OCCO4)nc2n1		6.9 µM (active)
CC(=O)Nc1ccc(S(=O)(=O)NCc2cc(=O)n(C)c(=O)n2C)cc1		30.9 µM (active)
Cn1c(=O)c2c(ncn2CC(=O)N/N=C/c2cn[nH]c2-c2ccc(F)cc2)n(C)c1=O		21.8 µM (active)
Cc1cccc(NC(=O)c2ccccc2NC(=O)c2ccco2)c1	-1.83% [at 125 µM]	
Cc1ccccc1NC(=O)CNc1ccccc1C(=O)NCc1ccco1	2.32% [at 125 µM]	
CCN(CC)CCCCCC(=O)Nc1ccccc1C(=O)Nc1ccccc1	-1.53% [at 125 µM]	
O=C(Nc1ccccc1C(=O)Nc1ccccc1C(=O)NCc1ccco1)c1ccco1		inactive
COc1ccc(/C=C2/SC(=O)N(CC(=O)Nc3cc(C)on3)C2=O)cc1OC	-62%	
CCN(CC)c1ccc(S(=O)(=O)N2CCOCC2)cc1NC(=O)CSc1nncn1C		12.3 µM (active)
Cc1ccc(C(=O)Nc2cccc(C(F)(F)F)c2)cc1NC(=O)c1cnnc2ccccc12	5.25%	
CCOC(=O)CSc1nc(=O)n2cc(C)ccc2n1	21.2%	
Cc1cc(NC(=O)CSc2ncnc3c2cnn3-c2cccc(Cl)c2)no1	18.2% [at 44.7 µM]	
N#C/C(=C/c1ccc(OCc2ccccc2)cc1)C(=O)NC1CCCCC1	12.7% [at 44.7 µM]	
Cc1cccc(C(=O)Nc2ccccc2C(=O)NCc2ccco2)c1	13% [at 125 µM]	
CCn1c(SCC(=O)Nc2ccc(NC(C)=O)cc2)nc2c1c(=O)n(C)c(=O)n2C		27.5 µM (active)
C=CCOc1c(Cl)cc(CNc2ccc(N(C)C)cc2)cc1OC	6.02%	
COc1ccc(Nc2ncc(C#N)c(N)n2)c(OC)c1	2.09%	
CCc1ccc(-c2nc3ccc(Br)cc3c(C(=O)O)c2C)s1		4.35 µM (active)
O=C(Nc1ccccc1C(=O)N1CCNCC1)c1ccco1	-3.31% [at 125 µM]	
COc1cccc(C(=O)CSc2nnc(-c3cc(OC)cc(OC)c3)o2)c1		10.9 µM (active)
O=C(Nc1ccccc1C(=O)Nc1ccccc1)c1ccco1	-8.2% [at 125 µM]	
NC(=S)c1cc2ccc(O)cc2oc1=O		4.88 µM (active)
CCOC(=O)C1CCN(C(=O)c2cc3c(=O)n4ccccc4nc3s2)CC1		48.9 µM (active)
CCCC(=O)Nc1ncnc2c1ncn2[C@@H]1O[C@@H]2COP(=O)(O)O[C@H]2[C@H]1OC(=O)CCC		1.38 µM (active)
CC(C)(C)C(=O)Nc1ccccc1C(=O)NCc1ccco1	4.53% [at 125 µM]	
COC(=O)c1nc2ccc(N3CCOCC3)cc2c(C)c1C(=O)OC		38.9 µM (active)
